This is a sample that favours compounds with a hit; in the whole collection about 2.4% have one here.
M1 ag = activates human CHRM1 receptor; CHO-K1 hM1, Fluo-8 calcium fluorescence, agonist mode; 0% DMSO, 100% acetylcholine EC100; activation, % at 3 µM; hit rate 0.33% among 360,000; AID 588814;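 active means activation above the run's mean compound activation plus 3 SD, cut at about 16% in these data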;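 further: peak over basal fluorescence ratio within a 140 s kinetic read after compound addition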
Target sequence (P11229 whole entry, looked up): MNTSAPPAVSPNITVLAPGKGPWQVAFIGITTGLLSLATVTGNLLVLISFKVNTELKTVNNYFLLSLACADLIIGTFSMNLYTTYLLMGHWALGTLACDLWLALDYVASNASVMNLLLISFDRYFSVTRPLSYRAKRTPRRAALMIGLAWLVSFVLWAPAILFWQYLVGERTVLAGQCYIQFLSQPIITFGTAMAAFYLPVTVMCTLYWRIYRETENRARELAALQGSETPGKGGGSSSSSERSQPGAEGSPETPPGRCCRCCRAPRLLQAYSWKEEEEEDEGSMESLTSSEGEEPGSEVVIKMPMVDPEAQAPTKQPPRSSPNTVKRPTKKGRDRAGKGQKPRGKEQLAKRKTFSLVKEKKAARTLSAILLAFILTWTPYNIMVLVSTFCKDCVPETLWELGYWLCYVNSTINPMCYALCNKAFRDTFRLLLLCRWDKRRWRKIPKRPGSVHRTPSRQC
CHO-K1 Ca antag = M1 antagonist counterscreen hit in parental CHO-K1 cells; inhibition, % at 3 µM; hit rate 0.6% among 360,000; ATP-induced calcium, Fluo-8 fluorescence;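 active means inhibition above a per-plate cutoff, the plate's mean sample inhibition plus 3 SD, cut at about 24% in these data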;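 further: 0% = DMSO plus EC80 ATP and 100% = DMSO alone without ATP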
CHO-K1 Ca ag = nonselective activator or artifact in parental CHO-K1 cells; Fluo-8 calcium fluorescence; scaled to maximal ATP response, vehicle zero; activation, % at 3 µM; hit rate 0.48% among 360,000; in the data active means activation above about 15%;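 further: untransfected CHO-K1 host cells lacking M1 receptor as counterscreen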
M1 PAM parental = counter-screen for M1 PAMs: effect in parental CHO-K1 cells | ATP EC20, Fluo-8 calcium fluorescence; 0% at ATP EC20, 100% at ATP max | activation, % at 3 µM | hit rate 0.02% among 360,000;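 active means activation above the run cutoff, the mean activation of all test compounds plus 3 SD, cut at about 40% in these data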;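 further: peak over basal fluorescence ratio in a 140 s read after ATP addition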
M1 PAM = positive allosteric modulators of human M1 muscarinic receptor. CHO-K1 hM1, Fluo-8 calcium fluorescence, ACh EC20; 0% = ACh EC20, 100% = maximal ACh. activation, % at 3 µM. hit rate 0.088% among 360,000. AID 588819; in the data active means activation above about 19%, passing the limit was not always enough
M1 antag = human CHRM1 antagonism; inhibition, % at 3 µM; hit rate 1.3% among 360,000; CHO-K1 hM1, Fluo-8 calcium fluorescence, ACh EC80 antagonist; P11229; AID 588852;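 active means percent inhibition above its own plate's cutoff, namely the mean of that plate's compound wells plus 3 SD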;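 further: peak over basal fluorescence ratio during 140 s after agonist addition; 0% = ACh EC80 plus DMSO and 100% = DMSO alone without agonist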
* hit, by the source's call; . = no result shown; ! = not active in a repeat.

SMILES | M1 ag | CHO-K1 Ca antag | CHO-K1 Ca ag | M1 PAM parental | M1 PAM | M1 antag
CCOC(=O)Nc1ccc2c(c1)N(C(=O)CCN(C)C)c1ccccc1S2 | -5 | -4 | 0 | 20 | -22 | 51*
CCc1nn(C(C)C(=O)NCCN2CCCCCC2)c(=O)c2cc3occc3n12 (stereo not given) | -5 | -2 | -1 | -16 | -22 | 38*
COc1ccc(C(=O)/C=C2\C(=O)Nc3ccc(Br)cc32)cc1 | 19* | 13 | 4 | 9 | 12 | 20
CC(=O)c1ccc(S(=O)(=O)Nc2ccc(C(=O)NCC(c3cccs3)N3CCOCC3)cc2)cc1 (stereo not given) | -2 | -12 | 1 | 15 | 4 | -14
Cc1cc(S(=O)(=O)NC2CCN(Cc3ccccc3)CC2)c(C)cc1Cl | -4 | -13 | 8 | 17 | -24 | 52*
O=C(Nc1ccccc1Cl)Nc1ccccc1Cl | -4 | -10 | 1 | 22 | 5 | -9
CCOCCn1ccc2c(OCC(=O)Nc3ccccc3OC)cccc2c1=O | -3 | 12 | 4 | -28 | -14 | 30*
CCNCCOC(c1ccccc1)c1ccccc1 | -6 | -8 | 1 | 15 | -25 | 26*
CSc1ccc(C(=O)C2CCCN(Cc3ccc(N4CCNC4=O)cc3)C2)cc1 (stereo not given) | -11 | 7 | 10 | 13 | -28 | 97*
CC1(OC(=O)C2CCCC2)C(=O)C=C2C=C(c3ccsc3)N(C3CCCCC3)C=C2C1=O (stereo not given) | -4 | 6 | 0 | -6 | -12 | 10
COc1ccc(/C(C)=N/NC(=O)c2ccc(NS(=O)(=O)c3cccs3)cc2)cc1 | -2 | -14 | 0 | 17 | 4 | 1
CC(C)OC(=O)NCCOC(=O)Nc1ccc(Cl)c(Cl)c1 | 1 | 17 | 6 | 8 | -4 | 22
CN(C(=O)COC(=O)COc1ccc2ccccc2c1)c1ccccc1 | -2 | -5 | 9 | 17 | -9 | -8
CCN(CC)S(=O)(=O)c1ccc(O)c(NC(=O)c2cc(-c3cc(OC)c(OC)c(OC)c3)nc3ccccc23)c1 | -2 | -6 | 2 | -3 | -16 | 29*
Cc1cc2ccccc2cc1C(=O)c1ccccc1 | -1 | -19 | 0 | 13 | 28* | -36
O=C(O)c1ccc(N/N=C/c2cn(Cc3ccc(F)cc3)c3ccccc23)cc1 | 0 | 1 | 1 | 4 | 11 | 4
CC(C)c1nnc(NC(=O)c2cccc(NC(=O)C(F)(F)F)c2)s1 | -2 | -9 | 2 | 11 | 6 | -5
Cc1ccc(NC(=O)CN2CCCN(S(=O)(=O)c3ccc(Br)s3)CC2)cc1 | -4 | 24* | 0 | -13 | -7 | 15
CC(=O)c1cccc(OCc2cc(C(=O)N3C[C@@H](C)O[C@@H](C)C3)no2)c1 | -1 | 59* | 1 | 9 | -2 | -1
CN(C(=O)c1cc(-c2cccs2)nn1-c1ccccc1)C1CCS(=O)(=O)C1 (stereo not given) | -4 | -13 | 1 | 21 | 2 | 0
O=C1CSC(c2ccccc2)N1CC(O)c1ccc([N+](=O)[O-])cc1 (stereo not given) | -5 | -9 | 4 | 20 | 4 | -1
O=C(OCc1nc2ccccc2[n+]([O-])c1C(=O)c1ccccc1)c1ccco1 | -1 | 24* | 1 | -19 | -7 | 14
O=C(CCC(=O)N(CC(=O)NC1CCCCC1)CC1CCCO1)Nc1nccs1 (stereo not given) | -8 | 8 | 0 | -1 | 14 | -9
Cn1c(SCC(=O)Nc2ccccc2)nc2c([nH]c3ccccc32)c1=O | -13 | 10 | 1 | 2 | -26 | 35*
O=C(Nc1ccccn1)c1ccc(CN(c2ccccc2)S(=O)(=O)c2ccccc2)cc1 | -12 | 0 | 1 | 3 | 1 | 1
CCOC(=O)C1CCN(C(=O)CCNS(=O)(=O)c2ccc3c(c2)CCN3C(=O)CC)CC1 | -2 | 58* | 0 | -17 | 1 | 1
OCCCCNCc1ccc(OCc2ccc(Cl)cc2Cl)cc1 | -7 | -27 | 11 | 14 | -27 | 35*
Cc1ccccc1OCC(=O)Nc1ccc2c(c1)C(=O)N(CCC(=O)O)C2=O | 8 | -5 | 0 | -14 | 26* | -17
Cc1cc(C)c(S(N)(=O)=O)c(C)c1N(C)S(=O)(=O)c1ccccc1 | -4 | -15 | 2 | 23 | 10 | -4
COc1ccc(Cl)cc1Cn1c(C)c(C(=O)NCc2ccccc2C(F)(F)F)sc1=O | -8 | 4 | 0 | -9 | -11 | 14

Assay outcomes from PubChem.
